Screens (PubChem)
Most compounds without a hit are left out; they make up all but 3.8% or so of the library.
S2 tox: viability counter-screen for ATXN expression inhibitors | S2 cells (HEK-293 line with an ATXN2-luciferase reporter) viability, CellTiter-Fluor protease fluorescence, 24 h | Potency, µM (highest dose often 56.7 µM), usual class: cytotoxic | hit rate 0.49% among 400,000; further: nearly all actives have a fitted effect of over 40% in size
ATXN2 expr inh: ATXN2 expression inhibition; HEK-293 ATXN2-luciferase reporter, luminescence, 24 h; Potency, µM (doses to about 57 µM), for the others: top-dose activity change, negative = inhibition, hits mostly inhibitors; hit rate 0.72% among 360,000; AID 1745845; further: on the % scale 0 is the no-effect control and ±100 the full control effect; nearly all actives have a fitted effect of over 55% in size
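qHTS (up to 57 uM final) was run with 24 h compound exposure of reporter cells at 37 °C. Each well was multiplexed: SteadyGlo luminescence measured ATXN2-luciferase expression after a fluorogenic Gly-Phe-AFC viability readout (25 uM final).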
HT1080NT lethal: kills 2HG-producing HT-1080-NT fibrosarcoma cells; HT-1080-NT fibrosarcoma viability, CellTiter-Glo ATP luminescence, 48 h; Potency, µM (doses to about 46.1 µM), without a hit: top-dose activity, negative = less viability, usual class: cytotoxic; hit rate 1.6% among 360,000; AID 686970;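 further: NT is the 2HG producing partner of a matched IDH1 knockdown line; 0% = DMSO-treated cells and -100% = media-only wells without cells; nearly all actives have a fitted effect of over 55% in size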
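Compounds were tested in concentration-response format on HT-1080-NT cells for 48 hours at 37 degrees C. Cell viability came from CellTiter-Glo luminescence; curves were classified by r2, response magnitude and activity.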
TGFb SMAD3 inh: inhibitors of TGF-b signaling; hit rate 1.2% among 410,000; HepG2 CAGA-GFP TGF-b/SMAD3 reporter, GFP fluorescence, 18 h; TGF-beta stimulated, 500 pg/mL final; Potency, µM (titrated, usually from 46.1 µM), without a hit: top-dose activity, negative = inhibition, usual class: inhibitors; further: on the % scale 0 is the no-effect control and ±100 the full control effect; nearly all actives have a fitted effect of over 65% in size
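Cell-based qHTS in HEPG2 carrying a CAGA-GFP Smad reporter; compounds added before 500 pg/mL final TGF-beta, 18 h incubation at 37 degrees C, GFP fluorescence quantified per cell by imaging cytometry.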
HT1080 IDH1KD tx: kills HT-1080 cells with IDH1 knockdown; hit rate 2% among 360,000; Potency, µM (top dose mostly 46.1 µM), inactives show top-dose activity, negative = toxicity, most hits filed as cytotoxic; HT-1080 IDH1 knockdown viability, ATP luminescence, 48 h;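 further: 0% = DMSO wells and -100% = cell-free medium wells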
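Viability of IDH1-knockdown HT-1080 fibrosarcoma cells was assessed by CellTiter-Glo after 48 h at 37 °C with titrated compound; concentration-effect curves were classified by fit quality and response size.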
HepG2 tox: kills HepG2 cells in TGF-b inhibitor counter-screen; HepG2 CAGA-GFP viability, ATP luminescence, 18 h; Potency, µM (doses to about 46.1 µM), without a hit: at the top dose activity change, negative = cytotoxicity, hits mostly cytotoxic; hit rate 0.76% among 410,000
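HepG2 CAGA-GFP cells (1000/well, DMEM with 1% FBS) received compound, then TGF-beta at 500 pg/mL final, and were incubated 18 hours at 37 degrees C. Viability was read by CellTiter-Glo luminescence. Media-only wells were set as complete cell-killing and DMSO as no toxicity.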
* hit, by the source's call; i = inactive; u = inconclusive; x = no result shown; [ ] = another dose, or the depositor's remark. The call rests on the fitted dose curve; in most records, active means well fitted curve in the direction sought with a large enough effect; inconclusive means small, poorly fitted or top-dose-only effect, or another doubt; inactive means no such curve, though single readings can be large; an effect the other way counts as inactive or inconclusive. Potency means the concentration at half of the fitted maximal effect.

SMILES	S2 tox	ATXN2 expr inh	HT1080NT lethal	TGFb SMAD3 inh	HT1080 IDH1KD tx	HepG2 tox
Cc1cccc(C(=O)Nc2nnc(SCc3cc(=O)n4cccc(C)c4n3)s2)c1	x	x	x	-15.9%	x	-18.3%
Cc1ccc(-n2c(O)c(/C=N/Nc3ccc(S(=O)(=O)N4CCOCC4)cc3[N+](=O)[O-])c3ccccc3c2=O)c(C)c1	u	u	11.6µM*	u	u	-47.1%
Nc1nc(Nc2ccccc2)nc(NCc2ccccc2)c1[N+](=O)[O-]	u	-18.1%	u	-19.6%	16.4µM*	-13.7%
CC1CCN(C2=C(NS(=O)(=O)c3ccc(Br)cc3)C(=O)c3ccccc3C2=O)CC1	u	x	18.4µM*	u	-24.0%	-43.2%
Cc1nc(CC(=O)NCC2Cc3cc(F)cc(-c4ccc(F)c(C)c4)c3O2)cs1 (stereo not drawn)	i	x	x	x	x	x
Cc1cc(-c2ccnc(-n3ncc(C(=O)N4CCCCC4c4cccnc4)c3C3CC3)n2)c(C)s1 (stereo not drawn)	i	x	x	x	x	x
Cc1cc2c3c(c1C)C1(C(=O)N3C(C)(C)CC2C)C(C#N)=C(N)Oc2cc(O)ccc21 (stereo not drawn)	22.4µM*	u	u	u	u	-38.7%
CC(=O)Nc1ccccc1N(CC(O)Cn1c2ccccc2c2ccccc21)S(=O)(=O)c1ccc(C)cc1 (stereo not drawn)	i	u	u	u	14.6µM*	-20.5%
Cc1cc(C)c2c(CCl)cc(=O)oc2c1	u	41.6%	u	u	1.3µM*	-36.8%
C[C@@H]1CN([C@@H](C)CO)C(=O)c2cc(C#CC3CCCCC3)cnc2O[C@@H]1CN(C)S(=O)(=O)c1ccc(F)cc1	20µM*	u	-29.3%	u	-28.5%	-20.9%
COc1ccc(N2C(=O)CC(Sc3nc(C)c4c(n3)CCCC4)C2=O)cc1 (stereo not drawn)	i	-15.6%	14.6µM*	14.0%	u	-19.5%
CC1=NN(C(=O)c2cccc(Cn3nc(C)c([N+](=O)[O-])c3C)c2)C(O)(C(F)(F)F)C1 (stereo not drawn)	i	-14.4%	7.94µM*	-9.3%	5.01µM*	-17.5%
COc1cc(OC)c(OC)cc1/C=C/c1ccc2ccccc2[n+]1C	x	x	x	-2.7%	x	-32.1%
O=C(Nc1ccc2nc3n(c(=O)c2c1)CCCCC3)c1ccccc1[N+](=O)[O-]	i	1.4%	5.8%	9.0%	-1.4%	-11.8%
CNC(=O)c1cc(Oc2ccc(NC(=O)Nc3ccc(Cl)c(C(F)(F)F)c3)c(F)c2)ccn1	x	19.3µM*	x	x	x	x
O=C(C(Br)=Cc1ccccc1)c1ccccc1	u	20µM*	5.8µM*	10µM*	u	-96.1%
COc1ccc(C=O)cc1COc1ccc([N+](=O)[O-])c(C)c1	i	6.2%	u	0.0%	u	-8.8%
CCOC(=O)C1=C(CN(CC)Cc2ccccc2)NC(=O)NC1c1ccc(OC(C)C)cc1 (stereo not drawn)	u	u	x	14.1µM*	x	-31.9%
COC(=O)c1cccc(NC2CC(=O)N(c3ccc(OC)c(OC)c3)C2=O)c1 (stereo not drawn)	i	2.6%	-1.7%	-9.0%	1.3%	5.01µM*
COc1ccc(-c2cc(C(=O)Nc3cccc(O)c3)on2)cc1OC	i	10.1%	x	22.8%	x	11.2%
O=C1CCCN1CCC(=O)N1CCCC(Nc2ccc(F)c(F)c2)C1 (stereo not drawn)	i	26.5%	-0.1%	2.4%	1.7%	-6.4%
Nc1nnc(N)c2ccccc12	i	27.7%	-14.3%	8.5%	-0.5%	6.0%
COc1ccc(Cl)cc1NC(=O)N1CCC(CN2CCc3ccccc3C2)CC1	x	x	x	-26.0%	x	-23.7%
COc1cc(NC(=O)COc2ccccc2[N+](=O)[O-])ccc1NC(=O)c1cccs1	12.6µM*	u	u	u	u	-50.0%
CC(C)=CCC/C(C)=C/CNC(=O)C[C@H]1C[C@H](C(=O)N(C(C)C)C(C)C)[C@@]2(C)c3[nH]c4ccc(Cl)cc4c3CCN2C1=O	i	2.6%	5.2%	-23.0%	11.1%	-4.2%
SMILES	S2 tox	ATXN2 expr inh	HT1080NT lethal	TGFb SMAD3 inh	HT1080 IDH1KD tx	HepG2 tox
CN(C)CC/C=C1/c2ccc(F)cc2Sc2ccc(Cl)cc21	u	u	20.6µM*	u	18.4µM*	15.8µM*
Cc1ccc(-c2nc3c(C)cc(Br)cn3c2Cc2ccsc2)cc1	u	-0.4%	u	u	16.4µM*	-43.7%
Cc1nn(C)c(C)c1S(=O)(=O)N(CC(=O)N1CCN(c2ccccc2)CC1)c1ccc(C(C)C)cc1	x	x	x	u	x	-8.9%
CC(C)NC(=O)[C@@H]1C[C@@H](Sc2nc3ccccc3[nH]2)CN1C1Cc2ccccc2C1	i	x	x	x	x	x
Cc1ccc2nc(-c3ccccn3)c(Nc3ccc(F)cc3)n2c1	u	u	x	0.0%	x	-13.7%
C=CC[C@@H](CC(=O)N(CCO)Cc1ccccc1)C(=O)N[C@H](C)COC(=O)[C@@H](CC=C)Cc1ccc(F)cc1	i	-25.3%	-0.1%	-16.6%	-12.9%	-9.1%
CCCCn1c(NCc2ccncc2)nc2ccccc21	i	-2.8%[11.3 µM]	-0.3%	3.6%	10.4%	-0.8%
O=S(=O)(NCc1ccccc1)c1ccc(NC(=S)NCc2ccco2)cc1	i	x	-6.7%	u	-9.9%	11.2µM*
COc1ccccc1CNc1nc2c(S(=O)(=O)c3ccccc3)nnn2c2ccc(Cl)cc12	i	-1.6%	x	-3.2%	x	5.6%
CCCOc1ccccc1-c1nc(SCC(=O)c2ccccc2)n[nH]1	i	-1.2%	x	-12.4%	x	-13.8%
CCOc1ccc(/C=C/[N+](=O)[O-])c2ccccc12	u	25.1µM*	u	5.01µM*	12.6µM*	-91.7%
FC(F)(F)Oc1ccccc1C(c1nnnn1Cc1ccccc1)N1CCN(C/C=C/c2ccccc2)CC1 (stereo not drawn)	i	-15.7%	-18.4%	u	-16.1%	-40.0%
C=CC[C@@H](CC(=O)N[C@@H](CO)Cc1ccccc1)C(=O)N[C@@H](COC(=O)[C@@H](CC=C)CC(=O)OC(C)(C)C)Cc1c[nH]c2ccccc12	u	-21.6%	-8.0%	u	-5.5%	-21.3%
COc1ccc(N(CC(=O)Nc2cc(C)ccc2C)S(=O)(=O)c2ccc(OC)c(OC)c2)cc1	i	9.7%	x	21.2%	x	-23.4%
